Source: PubChem (National Center for Advancing Translational Sciences (NCATS))
This is a sample that favours compounds with a hit; in the whole collection about 10% have one here.
PLK1 PBD block: blocks phosphopeptide binding to human PLK1 polo-box domain; 360,000 compounds, 2.8% hits; Potency, µM, for the others: max response, negative = inhibition, usual class: inhibitors; AID 720504; Plk1 PBD binding of FITC phosphopeptide, fluorescence polarization; further: potency means the concentration at half of the fitted maximal effect; series mostly up to about 57 µM; nearly all actives have a fitted effect of over 65% in size
Target sequence (P53350 whole entry, looked up, the tested form may be a part): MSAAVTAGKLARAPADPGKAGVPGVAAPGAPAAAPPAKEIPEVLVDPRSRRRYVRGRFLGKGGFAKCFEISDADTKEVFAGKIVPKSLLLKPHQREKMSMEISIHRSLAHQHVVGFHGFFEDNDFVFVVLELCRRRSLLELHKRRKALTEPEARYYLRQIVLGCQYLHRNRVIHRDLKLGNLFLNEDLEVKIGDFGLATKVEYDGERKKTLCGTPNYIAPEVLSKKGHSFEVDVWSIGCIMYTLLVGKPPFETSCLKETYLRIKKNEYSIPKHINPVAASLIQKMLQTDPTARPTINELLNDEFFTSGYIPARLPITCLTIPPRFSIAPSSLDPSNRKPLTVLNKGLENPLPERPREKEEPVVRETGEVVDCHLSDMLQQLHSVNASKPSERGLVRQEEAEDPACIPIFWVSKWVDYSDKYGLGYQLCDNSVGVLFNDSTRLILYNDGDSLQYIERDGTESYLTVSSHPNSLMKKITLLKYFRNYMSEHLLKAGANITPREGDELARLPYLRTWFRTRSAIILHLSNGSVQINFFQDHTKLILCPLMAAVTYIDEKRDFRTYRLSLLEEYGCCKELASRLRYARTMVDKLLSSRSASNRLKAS
G9a block: blocks human histone lysine methyltransferase G9a; AID 504332; G9a H3K9 monomethylation, AlphaScreen, 2 h; 350,000 compounds, 8.8% hits; Q96KQ7; Potency, µM (highest dose often 102 µM), for inactives: at the top dose activity, negative = inhibition, most hits filed as inhibitors; further: potency means the concentration at half of the fitted maximal effect; nearly all actives have a fitted effect of over 75% in size
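AlphaScreen detection with an anti-monomethyl H3K9 antibody quantified product after a 2 h room-temperature reaction containing 500 nM biotinylated H3K9 peptide, 20 µM SAM and 20 nM enzyme, which had been preincubated 15 min with compound.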
VDR inhibitor: vitamin D3 receptor (human) inhibition; P11473; VDR-SRC2-3 peptide fluorescence polarization, 2 h; Potency, µM, without a hit: max response, negative = inhibition, actives largely listed as inhibitors; 400,000 compounds, 0.93% hits; AID 504847; further: potency means the concentration at half of the fitted maximal effect
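Reagent solutions, kept cold and dark, are dispensed first; compounds are then pinned in at 23 nl, plates briefly spun, and incubated 2 h at ambient temperature. Inhibition of VDR–SRC2-3 peptide binding is read by fluorescence polarization.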
CCT modulator: cytosolic chaperonin activity modulation; purified chaperonin ATPase assay, HTRF ADP detection, 30 min; activity change, % (test concentration not listed), hits read low; 360,000 compounds, 0.3% hits; AID 651819; in the data active means activity change below about -30%
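Enzyme 40 or 20 nM (batch-dependent) in Tris pH 7.4/KCl/MgCl2/DTT; cpd 76 uM single point; ATP 10 uM; 30 min 37 °C; Transcreener ADP HTRF detection, 30 min RT; ratio 665/615.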
Mm-Cpn inhibitor: blocks the Methanococcus maripaludis chaperonin Mm-Cpn. purified Mm-Cpn ATPase, ADP Transcreener TR-FRET. 330,000 compounds, 0.031% hits. Potency, µM (series often up to 76.9 µM), for the others: top-dose activity, negative = inhibition, hits mostly inhibitors; further: potency means the concentration at half of the fitted maximal effect; nearly all actives have a fitted effect of over 80% in size
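TR-FRET (320 nm excitation; 590 and 665 nm emission) reports ADP made from 10 uM ATP by 25 nM enzyme; compounds were preincubated 10 min, reaction run 30 min, both at 37°C.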
Sfp inh: inhibitors of Bacillus subtilis Sfp phosphopantetheinyl transferase; Biochemical Sfp PPTase activity, qHTS; 310,000 compounds, 3.5% hits; Potency, µM, for the others: largest response in the series, negative = inhibition, usual class: inhibitors; AID 1490; Q9F4F7;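 further: the enzyme is Sfp with the accession as filed and its product quenches rhodamine fluorescence; potency means the concentration at half of the fitted maximal effect; 0% = enzyme reaction without inhibitor and -100% = no enzyme wells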
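Sfp 15 nM + cpd, 15 min RT; start w/ rhodamine-CoA 5 uM, BHQ-2-YbbR 12.5 uM (final); 50 mM Hepes pH 7.6, 10 mM MgCl2, 0.01% NP-40, 0.01% BSA; read 525/598 nm at 0 and 30 min.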
* hit, by the source's call; ? = inconclusive; nt = no result shown; [ ] = dose if it differs, or a comment. Unless noted, the call rests on the fitted dose curve; in most records, active means well fitted curve in the direction sought with a large enough effect; inconclusive means small, poorly fitted or top-dose-only effect, or another doubt; inactive means no such curve, though single readings can be large; an effect the other way counts as inactive or inconclusive. Unless noted, on the % scale 0 is the no-effect control and ±100 the full control effect.

SMILES | PLK1 PBD block | G9a block | VDR inhibitor | CCT modulator | Mm-Cpn inhibitor | Sfp inh
O=C(c1ccc(F)cc1F)N1CCC(c2nc(-c3ccc(S(=O)(=O)N4CCCC4)cc3)no2)CC1 | nt | 0%[59 µM] | 14% | nt | nt | nt
O=C(Cn1c(/C=C/c2ccccc2)nc2ccccc21)Nc1ccc(F)cc1 | 19µM* | 28%[59 µM] | ? | 0 | 0% | -2%
COCCn1nnnc1C(C(C)C)N1CCOCC1 (stereo not given) | -13% | 79µM* | 4% | -2 | -2% | -8%
CCSc1n[nH]c2nc3c(c(=O)n12)C1(CCCCC1)Cc1ccccc1-3 | 13µM* | nt | ? | -2 | 2% | -26%
CC(Oc1ccccc1)C(=O)N1CCN(Cc2cc(=O)n3nc(-c4ccccc4Cl)sc3n2)CC1 (stereo not given) | nt | 35%[59 µM] | 5% | nt | nt | nt
CCOC(=O)N1CCN(c2c(Nc3ccc4c(c3)OCCO4)c(=O)c2=O)CC1 | 2% | ? | 9% | -1 | -1% | 11%
c1ccc(Nc2nnc(SCc3cccc4ccccc34)s2)cc1 | -3% | 5% | 5% | -1 | -2% | -10%
O=C(N/N=C/c1cccnc1)c1ccc(NC(=O)c2ccc(Cl)cc2)cc1 | -11% | 45µM* | -5% | 3 | 2% | 3%
CN(C)c1ncc2nc(-c3ccc(Cl)cc3)c(=O)n(C)c2n1 | nt | 9%[0.501 µM] | 2% | nt | nt | 14%
Cc1ccc(NC(=O)Cc2ccc3c(c2)CCCC3)cc1C | ? | ? | -6% | -2 | -4% | -6%
COC(=O)c1ccc(NC(=S)NC2CC(C)(C)NC(C)(C)C2)cc1 | -8% | ? | 6% | 2 | 2% | -1%
CC1CC(C)CN(C(=O)c2ccc(NS(=O)(=O)c3ccc4[nH]c(=O)[nH]c4c3)cc2)C1 (stereo not given) | -1% | 50µM* | -8% | 0 | 0% | nt
O=C1CCCN1CCC1CCN(C2CC(=O)N(c3ccc(Cl)cc3)C2=O)CC1 (stereo not given) | -8% | 11µM* | 6% | -9 | nt | -27%
O=C(O)c1cccc(-n2cccc2/C=C2/NC(=O)N(c3cccc(Cl)c3)C2=O)c1 | ? | nt | 4% | -2 | 1% | 45µM*
COc1ccc(C(=O)Nc2ccc(NC(=O)c3cccs3)cn2)cc1 | 0% | 22µM* | 15% | 1 | -12% | -3%
Cc1cc(C(=O)NCc2ccccc2)c2c(C)nn(-c3cccc(F)c3)c2n1 | nt | -3%[59 µM] | -2% | nt | nt | nt
COc1ccccc1-n1c(CNC(=O)c2cccc([N+](=O)[O-])c2C)n[nH]c1=S | 3% | ? | 5% | 1 | 2% | 15%
O=C1c2ccccc2NC(c2cccs2)N1O (stereo not given) | 0% | 32µM* | 11% | 3 | -1% | nt
Cc1[nH]c2ccccc2c1C(=O)CSc1nccc(=O)[nH]1 | ? | 13%[59 µM] | -12% | -18 | 0% | 6%
O=C(CN1CCc2cc3c(cc2C1)OCCCO3)Nc1cccc([N+](=O)[O-])c1 | ? | 40µM* | -13% | -1 | 0% | -11%
COC(=O)[C@H](CC(C)C)NC(=O)Nc1ccc(S(N)(=O)=O)cc1 | -5% | 1% | 0% | 0 | 1% | 79µM*
Cc1ccc(-n2c(Cc3cccs3)nnc2SCC(=O)Nc2ccc(S(N)(=O)=O)cc2)cc1 | -6% | 45µM* | 5% | -3 | 0% | 10%
COc1cc2ccccc2cc1C(=O)N(CCN(C)C)c1nc2ccc(Br)cc2s1 | -19% | 25µM* | 12% | -2 | -2% | -23%
Oc1c(C(Nc2cccc(C(F)(F)F)c2)c2ccncc2)ccc2cccnc12 (stereo not given) | ? | 28µM* | ? | -2 | 1% | -5%
Clc1ccccc1N1CCN(Cc2ccco2)CC1 | -7% | nt | -19% | -3 | 1% | -1%
SMILES | PLK1 PBD block | G9a block | VDR inhibitor | CCT modulator | Mm-Cpn inhibitor | Sfp inh
COc1cc2ccccc2cc1C(=O)N(CCN(C)C)c1nc2c(F)cc(F)cc2s1 | -10% | 32µM* | 0% | -3 | 0% | -24%
CCOc1ccc(C(=O)Nc2cc(-c3cn4cccnc4n3)ccc2C)cc1OCC | nt | 5%[59 µM] | -4% | nt | nt | nt
Cc1ccc(CNS(=O)(=O)c2cc(C(=O)Nc3cccc(C(F)(F)F)c3)ccc2F)cc1 | nt | 0%[59 µM] | 8% | nt | nt | nt
CCc1ccc(OCC2c3cc(OC)c(OC)cc3CCN2C(=O)c2ccc(S(=O)(=O)N3CCCC3)cc2)cc1 (stereo not given) | nt | -44%[59 µM] | -5% | nt | nt | nt
O=C(CSc1nnc(SCc2ccccc2)s1)N/N=C/C=C/c1ccccc1[N+](=O)[O-] | -16% | -6%[59 µM] | -1% | -14 | -3% | 15%
O=C(O)Cc1ccccc1C(=O)O | 3% | 8%[59 µM] | -5% | 0 | -1% | 11%
Cc1cc2ccccc2n1CCNC(=O)C1CC1 | -12% | 71µM* | -19% | 1 | -5% | 7%
O=C(CNc1ccc(Cl)cc1)NNC(=S)NCc1ccccc1 | -18% | 50µM* | -6% | 1 | 2% | 5%
O=C(O)c1ccc(N/N=C/c2ccc(OC(=O)c3ccccc3Cl)cc2)cc1 | 30µM* | 2%[59 µM] | -8% | -1 | 1% | -7%
COc1ccc(C2CC(c3cccs3)=Nc3ccccc3S2)cc1 (stereo not given) | 0% | ? | -17% | -1 | -12% | 22µM*
Cc1cccc(CNc2ncncc2-c2ccc(C(=O)N(C)C)cc2)c1 | nt | 46%[0.501 µM] | -4% | nt | nt | 2%
COc1ccc(CCNC(=S)Nc2ccccc2)cc1 | 1% | nt | -4% | -1 | 0% | 3%
CCc1nnc(NC(=O)c2nc(SCc3ccc(F)cc3)ncc2Cl)s1 | nt | ? | 15% | nt | nt | nt
Oc1ccccc1Nc1nc(NCc2ccco2)c2ccccc2n1 | 6% | 50µM* | -9% | -1 | -2% | 25µM*
CCCCn1c(N)c(N(CCOC)C(=O)c2ccc(-c3ccc([N+](=O)[O-])cc3)o2)c(=O)[nH]c1=O | 8% | 10%[12.7 µM] | 5% | -4 | -2% | -15%
Cc1cccc(NS(=O)(=O)c2ccc3c(c2)C(C)(C)C(=O)N3C)c1 | nt | -19%[59 µM] | 19% | nt | nt | nt
O=C(c1ccc2c(c1)OCCO2)N(Cc1cccnc1)c1nc2c(F)cc(F)cc2s1 | nt | 0%[59 µM] | -12% | nt | nt | nt
Cc1ccc(OCC(=O)Nc2ccc(Cl)c(-c3nc4ncccc4o3)c2)cc1C | nt | -9%[59 µM] | 12% | nt | nt | nt
COc1cc([N+](=O)[O-])cc(/C=N/NC(=O)CC#N)c1O | nt | 50µM* | nt | nt | -1% | 8%
CC(C)Cn1c(-c2cccc(S(=O)(=O)N3CCOCC3)c2)n[nH]c1=S | -1% | nt | -18% | -2 | -6% | nt
Oc1ccc(-c2nc3ncccn3c2Nc2ccc3c(c2)OCO3)cc1 | -12% | ? | -27% | 0 | -1% | -2%
Cc1ccc2c(CC(=O)Nc3c(C(=O)c4ccc(F)cc4)oc4ccccc34)coc2c1 | nt | 5%[59 µM] | -3% | nt | nt | nt
COC(=O)c1ccc(N2C(=O)CC(N3CCOCC3)C2=O)cc1 (stereo not given) | 1% | 79µM* | -9% | 2 | 1% | -5%
C=CCNC(=O)c1sc(=S)n(-c2ccc(C(=O)OCC)cc2)c1N | 21µM* | 3.2µM* | ? | -1 | 2% | 20µM*
CC(C)(C)NC(=O)CSc1nnc(-c2ccncc2)n1Cc1ccccc1 | -4% | -25%[12.7 µM] | -3% | 0 | 1% | 15%
